NPC1 prom act: qHTS Assay for NPC1 Promoter Activators; Huh7 NPC1 promoter luciferase reporter, 24 h; Potency, µM (highest dose often 9.22 µM), without a hit: top-dose activation, most hits filed as activators; hit rate 2.4% among 320,000; further: % of control where 0% means no effect; nearly all actives have a fitted effect of over 60% in size
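Stably transfected Huh7 (NPC1 promoter→luciferase), 1500 cells/well in Opti-MEM + 10% FBS, 2 h settle, then compound 24 h at 37 °C. Luminescence after 10 min with Amplite reagent.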
Rab9 prom act: qHTS Assay for Rab9 Promoter Activators; Huh7 Rab9 promoter-luciferase reporter, luminescence, 24 h; Potency, µM (series often up to 9.22 µM), inactives show at the top dose activation, negative = inhibition, hits mostly activators; hit rate 2.8% among 320,000; AID 485297, 2010; further: % of control where 0% means no effect; nearly all actives have a fitted effect of over 60% in size
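Cell-based reporter: Huh7 stable for Rab9 promoter-driven luciferase, plated in reduced-serum medium with 10% FBS at 1500 cells/well, compound-treated 24 h at 37 °C, luminescence read after 10 min reagent.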
ELG1 genotox: qHTS screen for small molecules that induce genotoxicity in human embryonic kidney (HEK293T) cells expressing luciferase-tagged ELG1; HEK293T ELG1-luciferase reporter, luminescence, 16 h; AID 504466, 2011; Potency, µM (highest dose often 46 µM), without a hit: top-dose activity change, positive = activation, actives largely listed as activators; hit rate 1.3% among 330,000; further: % of control where 0% means no effect; nearly all actives have a fitted effect of over 60% in size
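Screening used a luciferase reporter fused to human ELG1 in HEK293T cells. Luminescence was read on a CCD plate imager after 16 hr exposure and 30 min ONE-Glo incubation.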
FLuc modulator: qHTS profiling assay for firefly luciferase inhibitor/activator using purifed enzyme and Km concentrations of substrates (counterscreen for miR-21 project); Potency, µM (series often up to 57.5 µM), for the others: at the highest dose activity change, negative = inhibition, actives largely listed as inhibitors; Luciferin 4-monooxygenase (Photinus pyralis), P08659; hit rate 6.9% among 360,000; purified FLuc, Km substrates, luminescence inhibition;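 further: plate controls were vehicle for no effect and reference inhibitor for full effect; nearly all actives have a fitted effect of over 55% in size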
Target sequence (P08659 whole entry, looked up): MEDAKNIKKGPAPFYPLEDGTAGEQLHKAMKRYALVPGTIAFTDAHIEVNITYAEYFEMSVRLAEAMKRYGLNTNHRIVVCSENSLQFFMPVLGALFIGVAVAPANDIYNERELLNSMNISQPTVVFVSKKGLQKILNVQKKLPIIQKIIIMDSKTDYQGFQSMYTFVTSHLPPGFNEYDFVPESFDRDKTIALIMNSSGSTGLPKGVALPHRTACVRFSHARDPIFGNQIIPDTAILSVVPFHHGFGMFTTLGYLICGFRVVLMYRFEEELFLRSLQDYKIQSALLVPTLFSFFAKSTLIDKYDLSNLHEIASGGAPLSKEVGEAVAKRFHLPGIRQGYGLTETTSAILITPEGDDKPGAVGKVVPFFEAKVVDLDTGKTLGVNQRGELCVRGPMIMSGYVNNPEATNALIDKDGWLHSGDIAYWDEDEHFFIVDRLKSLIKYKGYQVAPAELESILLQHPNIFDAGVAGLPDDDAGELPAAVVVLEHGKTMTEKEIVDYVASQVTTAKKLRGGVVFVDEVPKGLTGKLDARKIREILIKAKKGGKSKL
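Biochemical qHTS of compounds, final roughly 60 µM downward over six points, against 10 nM purified firefly luciferase using Km concentrations of substrates (10 uM D-luciferin, 10 uM ATP) in Tris acetate pH 7.5 buffer; luminescence output.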
SMN2 splice up: qHTS Assay for Enhancers of SMN2 Splice Variant Expression. HEK293 SMN2-luciferase splicing reporter, luminescence, 30-36 h. hit rate 2.8% among 210,000. Potency, µM (highest dose often 46.1 µM), for the others: at the top dose activity change, positive = activation, most hits filed as activators; further: % of control where 0% means no effect; nearly all actives have a fitted effect of over 55% in size
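HEK293 cells carry an SMN2 […]–luciferase reporter in which exon 7 inclusion puts luciferase in frame. Cells were plated 10-12 h before compound addition, then incubated 30-36 h at 37C. ONE-Glo luminescence was read; sodium butyrate at 4.5 mM final served as control.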
Numbers without * were called inactive; [ ] = dose if it differs, or a comment. Sampled rows, rich in hits. Any-hit rate of the full collection: about 7.4%. The call rests on the fitted dose curve; in most records, active means well fitted curve in the direction sought with a large enough effect; inconclusive means small, poorly fitted or top-dose-only effect, or another doubt; inactive means no such curve, though single readings can be large; an effect the other way counts as inactive or inconclusive. Potency means the concentration at half of the fitted maximal effect.

Screening COc1cc(Cl)cc(/C=C/c2ccc3cccc(O)c3n2)c1OC returned NPC1 prom act inconclusive, Rab9 prom act inconclusive, ELG1 genotox 13% and FLuc modulator inconclusive.
Screening N=c1oc2ccccc2cc1C(=O)Nc1cccc(F)c1 returned NPC1 prom act 3.2µM*, Rab9 prom act inconclusive, ELG1 genotox inconclusive and FLuc modulator 0.3µM*.
Cc1cc(NC(=O)NC(=O)c2ccc(F)cc2F)n[nH]1 was read as NPC1 prom act 0.5µM*, Rab9 prom act 0.56µM*, ELG1 genotox inconclusive, FLuc modulator 7.6µM* and SMN2 splice up 11µM*.
For CCc1ccc(OCc2ccc(C(=O)NCc3ccccn3)o2)cc1 the results were NPC1 prom act inconclusive, Rab9 prom act inconclusive, ELG1 genotox inconclusive, FLuc modulator inconclusive and SMN2 splice up 5µM*.
CCCCNc1c(-c2cccc(-c3ccc(OC)cc3)c2)nc2cc(C)ccn12 was read as ELG1 genotox -8%.
Screening COc1ccc(-c2cc(C(=O)N3CCN(c4ncccn4)CC3)c3ccccc3n2)cc1OC returned NPC1 prom act 7%, Rab9 prom act 0%, ELG1 genotox -3% and FLuc modulator 13µM*.
`CN(CC(=O)Nc1ccc(Cl)c(Cl)c1)C(=O)CNC(=O)Cc1ccccc1` gave NPC1 prom act -4%, Rab9 prom act -4%, ELG1 genotox 4% and FLuc modulator -12%.
For Cc1cc(C(=O)CSc2nnc(Cc3ccccc3)o2)c(C)n1Cc1ccc2c(c1)OCO2 the results were NPC1 prom act -6%, Rab9 prom act -6%, ELG1 genotox -6%, FLuc modulator -22% and SMN2 splice up -49%.
Screening CC(NC(N)=O)C(=O)OCC(=O)c1ccc(-c2ccccc2)cc1 (configuration not stated) returned NPC1 prom act 10%, Rab9 prom act 18%, ELG1 genotox 7%, FLuc modulator 12µM* and SMN2 splice up 26%.
CSc1ncccc1C(=O)Nc1nc(C(C)(C)C)cs1 was read as NPC1 prom act 17%, Rab9 prom act 18%, ELG1 genotox 12% and FLuc modulator 17µM*.
Screening CCCC1CCC(c2nc(-c3cccnc3)no2)CC1 (configuration not stated) returned NPC1 prom act 24%, Rab9 prom act inconclusive, ELG1 genotox 15%, FLuc modulator 24µM* and SMN2 splice up -3%.
C=C(C)C1Cc2cc3ccc(=O)oc3cc2O1 (configuration not stated) was read as NPC1 prom act 14%, Rab9 prom act inconclusive, ELG1 genotox inconclusive, FLuc modulator 13µM* and SMN2 splice up -11%[1.84 µM].
`CCCOc1ccc(CN(C(=O)Cc2coc3ccc(CC)cc23)C2CCS(=O)(=O)C2)cc1` (configuration not stated) gave FLuc modulator 3% and SMN2 splice up -15%.
`O=C(Nc1ncc(Cc2ccccc2)s1)C1COc2ccccc2O1` (configuration not stated) gave NPC1 prom act 1.6µM*, Rab9 prom act 2.8µM*, ELG1 genotox 12%, FLuc modulator 3µM* and SMN2 splice up 10µM*.
Screening CCOC(=O)N1CCN(C(=O)c2ccc3c(c2)N(Cc2cccc(Cl)c2)C(=O)c2ccccc2S3=O)CC1 (configuration not stated) returned NPC1 prom act 0%, Rab9 prom act -3%, ELG1 genotox 1%[9.26 µM] and FLuc modulator 0%.
For NS(=O)(=O)c1nc(S(=O)(=O)O)c2[nH]cnc2n1 the results were SMN2 splice up -6%[9.22 µM].
For c1ccc(-c2cc(N3CCCCC3)ncn2)cc1 the results were NPC1 prom act inconclusive, Rab9 prom act 2.8µM*, ELG1 genotox 15µM*, FLuc modulator 11µM* and SMN2 splice up 10µM*.
For Nc1nc(COC(=O)c2ccc3c(c2)OCCO3)nc(Nc2ccccc2)n1 the results were NPC1 prom act 4%, Rab9 prom act -11%, ELG1 genotox -1% and FLuc modulator -13%.
Cc1csc(=Nc2ccccc2)n1C was read as NPC1 prom act 3%, Rab9 prom act 2%, ELG1 genotox 8%, FLuc modulator -18% and SMN2 splice up 18%.
`Brc1ccc(-c2csc(N3CCCCCC3)n2)cc1` gave NPC1 prom act -8%, Rab9 prom act -15%, ELG1 genotox 7% and FLuc modulator 8.5µM*.
CC1CCCCC12NC(=O)N(CC(=O)N1CCN(c3ncccn3)CC1)C2=O (configuration not stated) was read as NPC1 prom act -2%, Rab9 prom act -2%, ELG1 genotox 4% and FLuc modulator -1%.
`COc1ccc(-c2nn(-c3ccccc3)cc2C(N)=O)cc1OC` gave NPC1 prom act 9%, Rab9 prom act 2%, ELG1 genotox 2% and FLuc modulator 17µM*.
For Cc1ccc(C(=O)NCC(=O)N(C)CC(=O)Nc2ccccc2Br)s1 the results were NPC1 prom act -3%, Rab9 prom act 0%, ELG1 genotox 1% and FLuc modulator -3%.
CCOc1ncccc1C(=O)Nc1cc(S(=O)(=O)N2CCCCC2)ccc1OC was read as NPC1 prom act -2%, Rab9 prom act -4%, ELG1 genotox -3% and FLuc modulator 5%.
Screening COc1ccc(NS(=O)(=O)c2cc3c4c(c2)CCN4C(=O)CC3)c(OC)c1 returned NPC1 prom act -4%, Rab9 prom act -5%, ELG1 genotox 6% and FLuc modulator 0%.
Screening CCOC(=O)C1(CCOc2ccccc2)CCN(Cc2ccc3nonc3c2)CC1 returned NPC1 prom act -5%, Rab9 prom act -12%, ELG1 genotox 8% and FLuc modulator -1%.
CC(C)(C)c1ccc(OC(=O)c2cccnc2)cc1 was read as NPC1 prom act -6%, Rab9 prom act -1%, ELG1 genotox 2%, FLuc modulator 12µM* and SMN2 splice up 12%.
c1ccc(SCc2nc3ccccc3[nH]2)cc1 was read as NPC1 prom act 2.5µM*, Rab9 prom act 2.2µM*, ELG1 genotox inconclusive, FLuc modulator 12µM* and SMN2 splice up inconclusive.
CC(C)OC(=O)c1cccc(NC(=O)c2ccccc2)c1 was read as NPC1 prom act inconclusive, Rab9 prom act inconclusive, ELG1 genotox 14%, FLuc modulator 13µM* and SMN2 splice up inconclusive.
Screening C=CCn1c(O)c2ccc(C(=O)N=NC(=O)COc3ccccc3F)cc2c1O returned NPC1 prom act -1%, Rab9 prom act 6%, ELG1 genotox 1% and FLuc modulator 0%.

Screening data from PubChem.
